The campaign covered roughly 5,500 compounds. About 2,000 (36%) were called active. Another 18% or so got no clear call; they are omitted. No stated cut-off is given here; in the data, active means normalized growth mostly below about 0.91 (no sharp cut-off); inconclusive means no clear call, values can overlap the other calls; inactive means mostly above about 0.92. Some of the results follow.
Experiment: chemical genetic growth profiling, strain panel (AID 1159580);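 further: tested at 20 µM; growth read once vehicle control cultures reached saturation at 30 °C; 1 = growth at the plate median or of vehicle wells; lower values mean less growth of the strain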
Settings: S. cerevisiae deletion strains, growth OD

Measured: normalized growth

NC(C(=O)O)c1cc(=O)[nH]o1 (centres undefined)
inactive: locus YAL013W, strain DEP1, hits give low values 1.02 | locus YAL040C, strain CLN3, hits give low values 1.01 | locus YCL061C, strain MRC1 (second series), hits give low values 1 | locus YDR150W, strain NUM1, hits give low values 1 | locus YDR363W, strain ESC2, hits give low values 1.04 | locus YER002W, strain NOP16, hits give low values 1.01 | locus YGR229C, strain SMI1, hits give low values 1.04 | locus YMR263W, strain SAP30, hits give low values 1 | locus YMR307W, strain GAS1, hits give low values 1.01 | locus YNL153C, strain GIM3, hits give low values 1.04 | locus YNL175C, strain NOP13, hits give low values 1.02 | locus YNL197C, strain WHI3, hits give low values 0.999 | locus YNL224C, strain SQS1, hits give low values 0.996 | locus YOR083W, strain WHI5 (second series), hits give low values 1.01
